Experiment [1] in a line: Nrf2 qHTS screen for inhibitors: Validation (AID 493153; active means well fitted inhibition curve with a large enough effect in the main read-out, with a control signal flat, not every such curve was filed as active). Particulars: Potency: luciferase luminescence; viability change: measured here: cytotoxicity max response. A digest of the protocol: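 Concentration-response on A549 ARE_Fluc reporter cells exposed 18-24 h at 37 C, 5% CO2. Cytotoxicity read first by CellTiter-Fluor fluorescence (Ex 405/Em 525), then Nrf2 inhibition by BugLite luminescence after 15 min.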

A short description of experiment [2]: qHTS for Inhibitors of Cell Surface uPA Generation: Validation Assay (AID 493164).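 Further: RAW 264.7 macrophage cells exposed to compound for 18 h; 0% is about no effect.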 A digest of the protocol:
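ATP-Lite luminescence read-out: ATP remains high when uPA activity-dependent LF translocation into the cytoplasm is blocked. RAW 264.7 cells, 18 h compound exposure at 37 C; 7-point titration, 2.45 nM to 38.3 uM final.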
On the technique in general: In qHTS, concentration-response curves come from the screen itself.

The target of experiment [3] is Galactokinase (Homo sapiens) (UniProt P51570). The experiment can be described thus: qHTS Validation Assay for Inhibitors of Human Galactokinase (GALK) (AID 493189). Further: 0% is about no effect. Summed up: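 GALK (5 nM) with 35 uM ATP and 100 uM galactose in HEPES pH8.0, MgCl2, NaCl, DTT, BSA; 1 h at room temperature. Residual ATP read by Kinase-Glo Plus luminescence after 10 min.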
Experiment [4] in a line: Validation screen for small molecules that induce DNA re-replication in SW480 colon adenocarcinoma cells (AID 504364). Further: 0% is about no effect. Summed up:
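Image-based DNA content read-out: Hoechst stain 40 min, total nuclear fluorescence intensity (ex 405 nm, em 500-530 nm) after 48 h compound exposure of 250 SW480 cells/well at 37 C, 5% CO2, versus DMSO vehicle.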

For experiment [5], the target named is Peptidyl-prolyl cis-trans isomerase NIMA-interacting 1 (Homo sapiens) (UniProt Q13526). The experiment can be described thus: qHTS Validation Assay to Find Inhibitors of Pin1 (AID 504536; active means well fitted inhibition curve with a large enough effect in the polarisation, with a control signal flat, not every such curve was filed as active; the % refers to the polarisation;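 further: 0% = full Pin1 enzyme wells and -100% = no-enzyme wells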). Summed up: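 Fluorescence polarization competition: compounds (titration) displace HiFluor-488-labeled Pin1-1b peptide from Pin1 (0.3 uM final) in pH 7.5 HEPES buffer with DTT, 10 min at room temperature; %Activity normalized to no-enzyme wells, curves fitted.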

For experiment [6], the target named is Phosphoglycerate kinase, glycosomal (Trypanosoma brucei brucei) (UniProt P07378). The experiment can be described thus: qHTS Validation Assay to Find Inhibitors of Phosphoglycerate Kinase (AID 504547).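 Further: control wells lack PGK and mark full inhibition.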 Summed up: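 Compounds are pinned into the substrate/PGK mixture, and GAPDH (100nM final) is added to start the reaction by producing 1,3-BPG. After 60 minutes at room temperature, Kinase-Glo Plus is added and luminescence is measured 10 minutes later.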

The target of experiment [7] is phosphoglycerate mutase (Leishmania major) (UniProt Q4Q090). Put plainly: qHTS Validation Assay to Find Inhibitors of Phosphoglycerate Mutase (AID 504548). Further: series mostly up to about 58 µM; on the % scale 0 is the no-effect control and ±100 the full control effect. A digest of the protocol:
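Lm PGAM at 1.25 nM final with substrate in 100 mM TEA pH 7.6, 5 mM MgCl2, 0.01% Tween-20; 45 min at room temperature. Kinase-GloPlus added, 10 min, end-point luminescence read.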

Experiment [8] deals with Ubiquitin carboxyl-terminal hydrolase 1 (Homo sapiens) (UniProt O94782). The experiment can be described thus: Inhibitors of USP1/UAF1: Pilot qHTS (AID 504865). Further: nearly all actives have a fitted effect of over 35% in size. Further: potency means the concentration at half of the fitted maximal effect. A digest of the protocol: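 USP1/UAF1 complex (1nM) preincubated with compound 15 min at room temperature, then Ub-Rho substrate (150nM final) added. Fluorescence read kinetically at 480/540 nm, 6 reads every 60 seconds. Buffer: 50mM HEPES pH 7.8, 0.5mM EDTA, 0.1 mg/ml BSA, 1mM TCEP, 0.01% Tween-20.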

Experiment [9] in a line: qHTS for Inhibitors of ATXN expression: Validation of Cytotoxic Assay (AID 588349). Further: on the % scale 0 is the no-effect control and ±100 the full control effect. A digest of the protocol:
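Cytotoxicity counter-screen: ATP-based luminescent viability (CellTiter Glo) after 72 hr exposure of HEK293 cells to a compound titration at 37 degrees C.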

A short description of experiment [10]: qHTS for Inhibitors of ATXN expression: Validation (AID 588378). Further: series mostly up to about 57 µM; on the % scale 0 is the no-effect control and ±100 the full control effect; nearly all actives have a fitted effect of over 75% in size. A digest of the protocol:
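Luminescence from an ATXN2-FFLuc reporter in HEK293 cells served as read-out after 24 h compound treatment at 37 degrees C; CellTiter-Fluor fluorescence was recorded first to assess viability.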

For experiment [11], the target named is Thyrotropin-releasing hormone receptor (Homo sapiens) (UniProt P34981). The experiment can be described thus: qHTS for Small Molecule Agonists and Allosteric Enhancers of Human TRH Receptor: Validation Screen for Agonists (AID 493127;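 active means calcium activation more than 3 SD above the typical response in the agonist read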;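 further: intracellular calcium rise by fluo-8 fluorescence before TRH EC20 addition; 0% is about no effect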). Particulars: TRH receptor agonist cell assay; at 2 µM; stronger effect = higher value. A digest of the protocol:
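Compound-evoked intracellular calcium release in fluo-8-loaded TRHR cells, read kinetically on FDSS (Ex 480/Em 530, 1 s/cycle) after 23 nL pintool transfer. Agonist phase preceded 10 nM TRH EC20 addition.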

Records with an inconclusive call do not appear. The source made the active and inactive calls. Unless noted, the call rests on the fitted dose curve; in most records, active means well fitted curve in the direction sought with a large enough effect; inconclusive means small, poorly fitted or top-dose-only effect, or another doubt; inactive means no such curve, though single readings can be large; an effect the other way counts as inactive or inconclusive.

Chain of Phosphoglycerate kinase, glycosomal (Trypanosoma brucei brucei) (P07378 whole entry, looked up): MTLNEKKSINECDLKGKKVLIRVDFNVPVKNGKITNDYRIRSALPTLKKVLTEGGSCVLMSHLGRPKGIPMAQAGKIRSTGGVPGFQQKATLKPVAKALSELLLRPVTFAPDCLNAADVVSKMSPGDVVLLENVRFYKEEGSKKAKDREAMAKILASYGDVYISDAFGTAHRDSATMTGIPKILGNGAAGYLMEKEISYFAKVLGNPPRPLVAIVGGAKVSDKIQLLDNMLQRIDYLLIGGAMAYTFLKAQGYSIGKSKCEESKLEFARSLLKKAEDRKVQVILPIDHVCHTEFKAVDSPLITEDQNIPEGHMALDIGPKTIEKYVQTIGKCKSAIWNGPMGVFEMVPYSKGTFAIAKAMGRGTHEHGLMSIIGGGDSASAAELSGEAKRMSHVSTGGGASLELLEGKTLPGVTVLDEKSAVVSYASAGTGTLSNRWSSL
Chain of Galactokinase (Homo sapiens) (P51570 whole entry, looked up): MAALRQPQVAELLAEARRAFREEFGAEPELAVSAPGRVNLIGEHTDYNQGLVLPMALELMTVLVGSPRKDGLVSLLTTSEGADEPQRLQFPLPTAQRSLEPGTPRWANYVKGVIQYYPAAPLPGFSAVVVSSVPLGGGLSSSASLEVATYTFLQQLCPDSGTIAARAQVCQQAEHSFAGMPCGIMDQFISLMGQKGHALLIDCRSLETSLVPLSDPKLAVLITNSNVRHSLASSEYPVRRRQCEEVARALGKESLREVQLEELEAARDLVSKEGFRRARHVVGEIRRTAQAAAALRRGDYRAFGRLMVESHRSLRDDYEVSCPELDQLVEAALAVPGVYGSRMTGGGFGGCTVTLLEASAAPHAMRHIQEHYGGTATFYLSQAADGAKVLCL
Chain of Ubiquitin carboxyl-terminal hydrolase 1 (Homo sapiens) (O94782 whole entry, looked up): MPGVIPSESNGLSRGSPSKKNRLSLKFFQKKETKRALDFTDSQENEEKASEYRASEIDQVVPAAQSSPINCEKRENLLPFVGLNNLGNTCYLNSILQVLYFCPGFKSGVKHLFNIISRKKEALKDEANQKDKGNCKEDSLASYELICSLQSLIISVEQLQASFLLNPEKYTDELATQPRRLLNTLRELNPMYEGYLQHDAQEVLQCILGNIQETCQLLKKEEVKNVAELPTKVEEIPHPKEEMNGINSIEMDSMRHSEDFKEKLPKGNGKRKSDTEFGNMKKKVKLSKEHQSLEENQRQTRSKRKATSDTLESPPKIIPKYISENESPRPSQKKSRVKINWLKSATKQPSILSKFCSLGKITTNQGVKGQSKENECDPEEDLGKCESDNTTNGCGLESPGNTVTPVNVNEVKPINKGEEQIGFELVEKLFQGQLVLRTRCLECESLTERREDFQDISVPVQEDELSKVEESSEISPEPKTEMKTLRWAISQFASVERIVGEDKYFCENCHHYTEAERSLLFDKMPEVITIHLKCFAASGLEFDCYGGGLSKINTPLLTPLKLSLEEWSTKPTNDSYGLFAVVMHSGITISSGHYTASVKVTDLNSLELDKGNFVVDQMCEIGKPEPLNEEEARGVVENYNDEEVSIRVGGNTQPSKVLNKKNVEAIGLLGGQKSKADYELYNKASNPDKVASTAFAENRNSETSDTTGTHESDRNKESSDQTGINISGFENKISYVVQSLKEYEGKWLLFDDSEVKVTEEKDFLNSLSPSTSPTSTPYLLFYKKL
Chain of Thyrotropin-releasing hormone receptor (Homo sapiens) (P34981 whole entry, looked up): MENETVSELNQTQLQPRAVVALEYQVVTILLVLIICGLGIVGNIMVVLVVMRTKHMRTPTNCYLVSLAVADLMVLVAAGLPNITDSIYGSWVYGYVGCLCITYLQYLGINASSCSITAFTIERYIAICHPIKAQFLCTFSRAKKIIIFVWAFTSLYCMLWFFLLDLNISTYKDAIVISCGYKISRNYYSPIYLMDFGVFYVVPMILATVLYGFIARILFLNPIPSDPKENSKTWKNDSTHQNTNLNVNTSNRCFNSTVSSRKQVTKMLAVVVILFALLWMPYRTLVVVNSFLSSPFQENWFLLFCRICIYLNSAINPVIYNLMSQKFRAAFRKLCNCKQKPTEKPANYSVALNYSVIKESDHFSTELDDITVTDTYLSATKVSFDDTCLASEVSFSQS
Chain of phosphoglycerate mutase (Leishmania major) (Q4Q090 1-553): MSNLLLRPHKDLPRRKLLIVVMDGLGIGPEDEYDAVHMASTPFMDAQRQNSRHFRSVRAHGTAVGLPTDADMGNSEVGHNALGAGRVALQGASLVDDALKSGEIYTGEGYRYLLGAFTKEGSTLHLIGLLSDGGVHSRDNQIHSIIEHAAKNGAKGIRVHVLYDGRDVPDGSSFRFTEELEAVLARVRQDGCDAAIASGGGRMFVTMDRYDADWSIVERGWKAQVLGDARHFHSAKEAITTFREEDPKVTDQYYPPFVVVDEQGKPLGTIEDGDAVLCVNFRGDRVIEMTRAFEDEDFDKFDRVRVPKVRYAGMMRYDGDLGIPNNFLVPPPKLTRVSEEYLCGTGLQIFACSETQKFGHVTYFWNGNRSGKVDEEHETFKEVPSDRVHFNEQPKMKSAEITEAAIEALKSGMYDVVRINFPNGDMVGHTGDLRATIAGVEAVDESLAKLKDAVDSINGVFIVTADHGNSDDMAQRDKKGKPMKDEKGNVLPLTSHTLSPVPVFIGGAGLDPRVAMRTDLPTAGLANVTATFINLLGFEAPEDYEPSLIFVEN
Chain of Peptidyl-prolyl cis-trans isomerase NIMA-interacting 1 (Homo sapiens) (Q13526 whole entry, looked up): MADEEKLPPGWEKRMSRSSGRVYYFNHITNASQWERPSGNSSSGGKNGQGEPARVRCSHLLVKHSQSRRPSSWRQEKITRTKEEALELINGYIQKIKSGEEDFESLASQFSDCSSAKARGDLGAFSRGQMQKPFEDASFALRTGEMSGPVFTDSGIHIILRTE

Consider `O=C(O)CN(CCOCCOCCN(CC(=O)O)CC(=O)O)CC(=O)O`, for which the Potency entry in experiment [1], in [8], in experiment [9] and in experiment [10] was “inactive” each time. Further, the viability change in [1] is 3.82%. The compound was called inactive in experiment [2], in [3], in experiment [4], in experiment [5], in experiment [6] and in experiment [7].

As to `CC(=O)OC(C)C[N+](C)(C)C` (stereo not drawn), the Potency result in [1], in experiment [8], in [9] and in experiment [10] was “inactive” in each case. Besides, the viability change in experiment [1] was determined as 2.56%. For the same compound, the call in experiment [2], in [3], in experiment [4], in experiment [5], in experiment [6] and in experiment [7] was inactive.

As for `CC(N=C(NC#N)Nc1ccncc1)C(C)(C)C` (stereo not drawn), the activation in [11] was 0.125% (inactive). In addition, the Potency result in [1], in [9] and in experiment [10] was “inactive” in each case. The viability change in [1] was -0.502%. Besides, the outcome in experiment [2], in experiment [4] and in [5] was inactive.

With `CCN(CC)CCOCCOC(=O)C1(c2ccccc2)CCCC1`, the Potency entry in experiment [1] and in [8] was “inactive” in each case. Further, the viability change in experiment [1] came out at 0.933%. In addition, the outcome in [2], in experiment [3], in experiment [4], in [5], in [6] and in experiment [7] was inactive.

As to `OCCN1CCN(CCCN2c3ccccc3C=Cc3ccccc32)CC1`, the Potency entry in [1] is “inactive”. For the same compound, in experiment [1], the viability change came out at 4.92%. Further, the compound was classed as inactive in experiment [2], in experiment [3], in experiment [4], in experiment [5], in experiment [6] and in [7].

`O=C(CCCN1CCC(O)(c2cccc(C(F)(F)F)c2)CC1)c1ccc(F)cc1`: the activation in [11] is 3.56% (inactive). The Potency result in experiment [1], in [8] and in experiment [9] was “inactive” throughout. The viability change in experiment [1] was -9.85%. Also, the result in [2], in [4] and in [5] was inactive.

Consider `O=C1NCN(c2ccccc2)C12CCN(CCCC(c1ccc(F)cc1)c1ccc(F)cc1)CC2`, for which the activation in experiment [11] was 0.75% (inactive). Besides, the result in experiment [2], in [3], in experiment [4], in experiment [5], in experiment [6] and in experiment [7] was inactive. Besides, in experiment [10], the Potency result was “inactive”.

In the case of `Cc1cc(C)c(/C=C2\C(=O)Nc3ccccc32)[nH]1`, the activation in experiment [11] is 0.562% (inactive). Further, the compound was classed as inactive in [2], in [3], in experiment [4], in experiment [6] and in [7]. For the same compound, the Potency in [8] was 7.52 µM (active). For the same compound, in experiment [10], the Potency entry was “inactive”.

In the case of `CN1C(=O)CC[C@H]1c1cccnc1`, the Potency result in experiment [1], in experiment [9] and in [10] was “inactive” each time. The viability change in [1] was found to be 0.268%. Further, the call in experiment [2], in [5], in experiment [6] and in experiment [7] was inactive.

As to `COc1ccc([C@@H]2Sc3ccccc3N(CCN(C)C)C(=O)[C@@H]2OC(C)=O)cc1`, the outcome in experiment [2], in experiment [3], in [4], in experiment [5], in experiment [6] and in experiment [7] was inactive. Also, the Potency result in experiment [9] and in experiment [10] was “inactive” in each case.

For `CCN(CC)CCCN(c1ccccc1)C1Cc2ccccc2C1`, in [1], the Potency result is “inactive”. In addition, in experiment [1], the viability change is -6.42%. Besides, the compound was classed as inactive in experiment [2], in experiment [5], in experiment [6] and in experiment [7].

For the origin of these results see PubChem BioAssay (NCATS).
